The results in this text go back to PubChem BioAssay (NCATS).

Records with an inconclusive call do not appear. A number with no mark means an inactive call. Calls come from the whole dose curve; as a rule, active = well fitted inhibition curve with a large enough effect; inconclusive = small, poorly fitted or top-dose-only effect; inactive = flat fitted curve, though single readings scatter.
% is set by controls: 0 for no effect and ±100 for the full control effect.

The target in this assay is Calcium and integrin-binding protein 1 (Homo sapiens) (UniProt Q99828). Kind of assay: Primary qHTS for Identification of Calcium Integrin Binding Protein 1 (CIB1) Competitor (AID 1508620).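 Note: GST tagged CIB1 binding a fluorescein labelled alphaIIb integrin peptide tracer; top concentration of the series differs between compounds.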 The settings on record: CIB1-GST / FITC-alphaIIb peptide fluorescence polarization; series mostly up to 114 µM; activity change, negative = inhibition: at the top concentration. In outline: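 Fluorescence polarization competition: CIB1-GST (1 uM final) preincubated with compound 15 min at room temperature, then FITC-labeled alphaIIb peptide (100 nM final) added for another 15 min. Polarization read at Ex 480/Em 540.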
Chain of Calcium and integrin-binding protein 1 (Homo sapiens) (Q99828 whole entry, looked up): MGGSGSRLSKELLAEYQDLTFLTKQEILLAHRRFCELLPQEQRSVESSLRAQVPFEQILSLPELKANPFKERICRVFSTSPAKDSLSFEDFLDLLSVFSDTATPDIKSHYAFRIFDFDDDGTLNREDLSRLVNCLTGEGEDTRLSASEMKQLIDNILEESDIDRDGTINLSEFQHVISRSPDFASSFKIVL
A general note: qHTS replaces the single test concentration by a dilution series.
Regarding `Cc1nc(NCc2ccccc2)c2nc(-c3ccccc3)n(CCCN3CCCCC3C)c2n1` (stereo unspecified), the “activity change, negative = inhibition” value is -0.805%.

In the case of `CCCn1c(-c2ccc(F)cc2)nc2c(NCCCN(C)C)nc(C)nc21`, the “activity change, negative = inhibition” value was 2.94%.

Turning to `CCCn1c(C)nc2c(NCC3CCCN3CC)nc(C)nc21` (stereo unspecified), the “activity change, negative = inhibition” value was -2.24%.

Turning to `CCCn1c(C)nc2c(N(CCN(CC)CC)CCN(CC)CC)nc(C)nc21`, the “activity change, negative = inhibition” value was -3%.

Consider `Cc1nc(NC2CCCCC2)c2nc(-c3ccccc3)n(CCN3CCCCC3)c2n1`, for which the “activity change, negative = inhibition” value was -2.49%.

Consider `CCCCNc1nc(C)nc2c1nc(-c1ccccc1)n2CCCN1CCCCC1C` (stereo unspecified), for which the “activity change, negative = inhibition” value is 0.924%.

`CCCn1c(C)nc2c(N3CCC(N(C)C)C3)nc(C)nc21` (stereo unspecified): the “activity change, negative = inhibition” value was 7.39%.

For `CCCn1c(C)nc2c(N3CCN(C)CC3)nc(C)nc21`, the “activity change, negative = inhibition” value is 2.71%.

For `CCCn1c(-c2ccc(F)cc2)nc2c(N3CCCN(Cc4ccccc4)CC3)nc(C)nc21`, the “activity change, negative = inhibition” value was 0.131%.

`CCCCNc1nc(C)nc2c1nc(-c1ccccc1)n2C1CCN(Cc2ccccc2)C1` (stereo unspecified): the “activity change, negative = inhibition” value was 3.29%.

Regarding `COCCNc1nc(C)nc2c1nc(-c1ccccc1)n2CC1CCN(C)CC1`, the “activity change, negative = inhibition” value is 3.52%.

On to `Cc1nc(NCc2ccccc2)c2nc(-c3ccccc3)n(CC(C)(C)CN(C)C)c2n1`, for which the “activity change, negative = inhibition” value was -0.157%.

`CCCn1c(C)nc2c(NC(C)CN(C)C)nc(C)nc21` (stereo unspecified): the “activity change, negative = inhibition” value was 2.46%.

`Cc1nc(NCCO)c2nc(-c3ccccc3)n(CC3CCN(C)CC3)c2n1`: the “activity change, negative = inhibition” value is 0.603%.

For the compound `CCCn1c(C)nc2c(N3CCC(N4CCN(C)CC4)CC3)nc(C)nc21`, the “activity change, negative = inhibition” value was -0.391%.

As for `Cc1nc(NCCO)c2nc(-c3ccccc3)n(CCCN(C)C)c2n1`, the “activity change, negative = inhibition” value is -3.47%.
